Data from PubChem BioAssay (NCI).
This is part of a sample that, as a whole, favours compounds with a hit. Of some 83,000 tested, about 20% had one in any assay.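 Single-concentration screen, 48 h exposure, 96-well plates. Endpoint: percent growth. Below 10 = active.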 Values without a mark were called inactive. The source made the active and inactive calls.

tested on: UACC-257 melanoma; assay: NCI-60 one-dose screen, 48 h (100 = growth as untreated, 0 = no growth, -100 = all killed); conditions: 10 µM unless noted

| SMILES | growth |
| --- | --- |
| C=C1CC[C@@H]2[C@]3(C)COC(c4cn[nH]c4-c4ccc(OC)cc4)O[C@@H]3CC[C@@]2(C)[C@@H]1C/C=C1/C(=O)OCC1O (some centres undefined) | -24.6% (active) |
| Cc1ccc(/C=C/c2n(Cc3ccc4ccccc4c3)c3ccccc3[n+]2Cc2ccc3ccccc3c2)cc1 | -71.5% (active) |
| Cc1c(C(=O)NNC(=O)c2ccc(Cl)cc2)nnn1-c1ccc(Br)cc1 | 97.7% |
| CC(=O)Nc1cccc(Nc2nc(NCc3ccccc3)c3ccccc3n2)c1 | -83.6% (active) |
| C[C@H](Nc1nc(NCCc2ccccc2)nc2ccccc12)c1ccccc1 | -76% (active) |
| Cc1c(C(=O)NNC(=O)Nc2ccc(Cl)cc2)nnn1-c1ccc(Br)cc1 | 99% |
| O=c1oc2ccccc2cc1-c1csc(N=Nc2c(O)[nH]c3ccc(Cl)cc23)n1 | 104% |
| O=c1c2ccccc2nc(-c2ccccc2)n1/N=C/c1ccc2ccccc2c1 | 49.3% |
| CN(C)c1nc(NCCNS(=O)(=O)c2ccc(C3=Nc4c(N)nc(N)nc4NC(c4ccccc4)C3)cc2)nc(Nc2ccc(F)cc2)n1 (centres undefined) | 70.8% |
| O=C(O)c1cccc(-c2ccc(/C=N/NC(=O)c3[nH]c4ccc(Br)cc4c3-c3ccccc3)o2)c1 | 93.8% |
| Cc1ccc2c(N)c(C(=O)Nc3ccc(OC(F)(F)F)cc3)sc2n1 | 70% |
| COc1cc(/C=C/C(=O)c2nnn(-c3ccc(Cl)cc3)c2C)cc(OC)c1OC | 35.3% |
| N#Cc1ccc(C(=O)Nn2c(N)cc3ccccc3c2=O)cc1 | 99.5% |
| COc1cc(-c2ccc(/C=N/NC(=O)c3[nH]c4ccc(Br)cc4c3-c3ccccc3)s2)cc(OC)c1OC | 100% |
| N#Cc1c(-c2ccc(Br)cc2)nc2n[nH]c(-c3ccc(Br)cc3)c2c1-c1ccc(F)cc1 | 103% |
| Cn1nc(C(F)(F)F)cc1-c1cc(Cl)c(COc2ccc(Cl)cc2)c(-c2ccc(Cl)c(C(F)(F)F)c2)c1O | -31.4% (active) |
| CC1=C(C(=O)OCc2ccccc2)C(c2c(O)cc(O)cc2O)n2c(nc3ccccc32)N1 (centres undefined) | 47.9% |
| Cc1ncsc1-c1ccc(CNC(=O)[C@@H]2C[C@@H](O)CN2C(=O)[C@@H](NC(=O)C2(F)CC2)C(C)(C)C)c(OCCOCCOCCOCCOc2nc(Nc3cc(S(C)(=O)=O)ccc3N[C@@H](c3cccc4c3OC(F)(F)O4)c3ncccc3Cl)nc(N3CCNCC3)n2)c1 | 94.4% |
| N#Cc1c(-c2ccc(Cl)cc2)nc2n[nH]c(-c3ccc(Cl)cc3)c2c1-c1cccs1 | 58.1% |
| COc1cccc(-c2c(C#N)c(-c3ccc(Cl)cc3)nc3n[nH]c(-c4ccc(Cl)cc4)c23)c1 | 54.4% |
| CCCCn1c(O)c(N=Nc2nc(-c3cc4ccccc4oc3=O)cs2)c2cc(Br)ccc21 | 103% |
| C=C1CC[C@@H]2[C@]3(C)COC(c4cn(-c5ccccc5)nc4-c4ccccc4)O[C@@H]3CC[C@@]2(C)[C@@H]1C/C=C1/C(=O)OC[C@H]1O (some centres undefined) | -77.2% (active) |
| CCCCCCn1c(O)c(N=Nc2nc(-c3cc4ccccc4oc3=O)cs2)c2ccccc21 | 46.3% |
| CSc1ccc(C(=O)Nc2ccc3nnn(/C(C#N)=C/c4ccccn4)c3c2)cc1 | -38.9% (active) |
| CCOC(=O)C1=C(N)N(c2ccccc2)C2=C(C(=O)CC(C)(C)C2)C1c1cccc(Cl)c1Cl (centres undefined) | 85.4% |

tested on: M14 melanoma; assay: as above; conditions: 10 µM unless noted

| SMILES | growth |
| --- | --- |
| O=C(CSc1nc2ccccc2c(=O)[nH]1)NCCN1CCCCC1 | 94.4% |
| N#Cc1c(-c2ccccc2Cl)cc(-c2c[nH]c3ccccc23)[nH]c1=O | 64.1% |
| CCCCSc1nc(Nc2ccc(C(C)=O)cc2)c(C#N)c(-c2ccc(OC)cc2)n1 | 91.8% |
| O=C(NNc1ccccc1)n1c(=O)c2ccccc2c(=O)n1-c1ccccc1 | 100% |
| CC(=O)Oc1ccccc1C(=O)[Se]CC(=O)Nc1cccc(C(F)(F)F)c1 | -37.4% (active) |
| COc1ccc(Cc2nn(CC(=O)N/N=C/c3ccc(F)cc3)c(=O)c3c(C)noc23)cc1 | 50.8% |
| COc1ccc(C(=O)/C=C/c2ccc(Oc3nc(Nc4ccc(F)cc4)nc(N(C)C)n3)c(OC)c2)cc1 | 65.1% |
| O=C(N/N=C/c1ccc(-c2ccc(O)cc2)o1)c1[nH]c2ccc(Br)cc2c1-c1ccccc1 | 18.1% |
| CC(=O)OC[C@@]1(C)C2CC[C@]3(C)C(CC=C4C5CC(C)(C)CC[C@]5(C(=O)Nc5ccc(Br)cc5)CC[C@]43C)[C@@]2(C)C[C@@H](OC(C)=O)[C@@H]1OC(C)=O (some centres undefined) | 52.6% |
| Cc1ccc(-n2c(-c3cc4ccccc4nc3Cl)noc2=O)cc1 | 72.7% |
| O=c1cc(-c2ccccc2)oc2cc(OCCCC[P+](c3ccccc3)(c3ccccc3)c3ccccc3)cc(O)c12 | -70.1% (active) |
| Cc1ccc(Cc2cnc(NC(=O)c3ccc(/C=C4\SC(=S)N(C)C4=O)cc3)s2)cc1 | 20.5% |
| C=C1CC[C@@H]2[C@]3(C)COC(c4cn[nH]c4-c4ccc(OC)cc4)O[C@@H]3CC[C@@]2(C)[C@@H]1C/C=C1/C(=O)OCC1O (some centres undefined) | -50.9% (active) |
| Cc1ccc(/C=C/c2n(Cc3ccc4ccccc4c3)c3ccccc3[n+]2Cc2ccc3ccccc3c2)cc1 | -74.1% (active) |
| Cc1c(C(=O)NNC(=O)c2ccc(Cl)cc2)nnn1-c1ccc(Br)cc1 | 98.8% |
| CC(=O)Nc1cccc(Nc2nc(NCc3ccccc3)c3ccccc3n2)c1 | -86.5% (active) |
| Cc1c(C(=O)NNC(=O)Nc2ccc(Cl)cc2)nnn1-c1ccc(Br)cc1 | 101% |

| SMILES | growth |
| --- | --- |
| O=c1oc2ccccc2cc1-c1csc(N=Nc2c(O)[nH]c3ccc(Cl)cc23)n1 | 109% |
| O=c1c2ccccc2nc(-c2ccccc2)n1/N=C/c1ccc2ccccc2c1 | 57.2% |
| CN(C)c1nc(NCCNS(=O)(=O)c2ccc(C3=Nc4c(N)nc(N)nc4NC(c4ccccc4)C3)cc2)nc(Nc2ccc(F)cc2)n1 (centres undefined) | 49.4% |
| O=C(O)c1cccc(-c2ccc(/C=N/NC(=O)c3[nH]c4ccc(Br)cc4c3-c3ccccc3)o2)c1 | 65.9% |
| N#Cc1ccc(C(=O)Nn2c(N)cc3ccccc3c2=O)cc1 | 94.5% |
| COc1cc(-c2ccc(/C=N/NC(=O)c3[nH]c4ccc(Br)cc4c3-c3ccccc3)s2)cc(OC)c1OC | 82.5% |
| N#Cc1c(-c2ccc(Br)cc2)nc2n[nH]c(-c3ccc(Br)cc3)c2c1-c1ccc(F)cc1 | 97.7% |
| Cn1nc(C(F)(F)F)cc1-c1cc(Cl)c(COc2ccc(Cl)cc2)c(-c2ccc(Cl)c(C(F)(F)F)c2)c1O | -67% (active) |
| CC1=C(C(=O)OCc2ccccc2)C(c2c(O)cc(O)cc2O)n2c(nc3ccccc32)N1 (centres undefined) | 41.7% |
| Cc1ncsc1-c1ccc(CNC(=O)[C@@H]2C[C@@H](O)CN2C(=O)[C@@H](NC(=O)C2(F)CC2)C(C)(C)C)c(OCCOCCOCCOCCOc2nc(Nc3cc(S(C)(=O)=O)ccc3N[C@@H](c3cccc4c3OC(F)(F)O4)c3ncccc3Cl)nc(N3CCNCC3)n2)c1 | 97.5% |
| N#Cc1c(-c2ccc(Cl)cc2)nc2n[nH]c(-c3ccc(Cl)cc3)c2c1-c1cccs1 | 64.6% |
| COc1cccc(-c2c(C#N)c(-c3ccc(Cl)cc3)nc3n[nH]c(-c4ccc(Cl)cc4)c23)c1 | 36.8% |
| CCCCn1c(O)c(N=Nc2nc(-c3cc4ccccc4oc3=O)cs2)c2cc(Br)ccc21 | 112% |
| C=C1CC[C@@H]2[C@]3(C)COC(c4cn(-c5ccccc5)nc4-c4ccccc4)O[C@@H]3CC[C@@]2(C)[C@@H]1C/C=C1/C(=O)OC[C@H]1O (some centres undefined) | -80.4% (active) |
| CCCCCCn1c(O)c(N=Nc2nc(-c3cc4ccccc4oc3=O)cs2)c2ccccc21 | -4.72% (active) |
| CSc1ccc(C(=O)Nc2ccc3nnn(/C(C#N)=C/c4ccccn4)c3c2)cc1 | -73.2% (active) |
| CCOC(=O)C1=C(N)N(c2ccccc2)C2=C(C(=O)CC(C)(C)C2)C1c1cccc(Cl)c1Cl (centres undefined) | 81% |
